Counter-ions that a name gives are not always drawn. ± gives the uncertainty stated by the source.
Each molecule was assayed on THP-1 (assay: CD86 surface expression induction over DMSO control (% over DMSO); higher = stronger dendritic cell activation). Conditions: exposure time: 24 h.
Description: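 hCLAT-like CD54 and CD86 surface expression on THP1 cells after 24 h exposure at a single concentration (highest non-cytotoxic concentration, or 100-200 µM if not cytotoxic). Flow cytometry (iQue) was run on 5,000 live cells.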

Structure (SMILES) | CD86 surface expression induction
O=C1c2ccccc2C(=O)C1c1ccc2ccccc2n1 [D & C Yellow II] (10 µM) | -14.2 ± 7.4
CCCCCCCCN [n-Octylamine] (100 µM) | -6.07 ± 0.55
COc1cc(Nc2c(C#N)cnc3cc(OCCCN4CCN(C)CC4)c(OC)cc23)c(Cl)cc1Cl [Bosutinib] (100 µM) | 5.12 ± 41
CCCCCCCC(=O)Oc1c(Br)cc(C#N)cc1Br [Bromoxynil octanoate] (100 µM) | -3.51 ± 5
CCCCCCCCCCCCCC[N+](C)(C)C [Tetradonium bromide] (10 µM) | 53 ± 19
Nc1ncn([C@@H]2O[C@H](CO)[C@@H](O)[C@H]2O)c(=O)n1 [5-Azacytidine] (10 µM) | -17.2 ± 5.3
O=C(/C=C/C=C/c1ccc2c(c1)OCO2)N1CCCCC1 [Piperine] (100 µM) | -4.64 ± 6.3
O=C1OC(OC(=O)c2cccnc2Nc2cccc(C(F)(F)F)c2)c2ccccc21 (stereo not given) [Talniflumate] (100 µM) | -7.81 ± 1
O=CC(=O)c1ccccc1 [Phenyl glyoxal] (100 µM) | 4.41 ± 2
S=C(NC1CCCCC1)NC1CCCCC1 [N,N'-Dicyclohexylthiourea] (10 µM) | -17.9 ± 4.5
CCCCCCCC/C=C\CCCCCCCC(=O)N(C)CC(=O)O [Oleyl sarcosine] (100 µM) | -14.4 ± 36
c1ccc(CCNc2nc(-c3ccccc3)cs2)cc1 [Fanetizole] (200 µM) | -6.54 ± 1.4
CC(C)C[C@H](NC(=O)[C@H](Cc1ccccc1)NC(=O)c1cnccn1)B(O)O [Bortezomib] (10 µM) | 107 ± 8.1
COC(=O)Nc1nc2ccc(C(=O)C3CC3)cc2[nH]1 [Cyclobendazole] (100 µM) | 7.71 ± 16
O=C(Nc1ccccc1)c1cc(Cl)ccc1O [5-Chlorosalicylanilide] (10 µM) | -11.7 ± 12
COc1cccc2c1C(=O)c1c(O)c3c(c(O)c1C2=O)C[C@@](O)(C(=O)CO)C[C@@H]3O[C@H]1C[C@H](N)[C@H](O[C@@H]2CCCCO2)[C@H](C)O1 [Pirarubicin*] (10 µM) | 324 ± 3.3
COC(=O)Nc1nc2cc(Sc3ccccc3)ccc2[nH]1 [Fenbendazole] (100 µM) | -18.1 ± 26
C=C(C)C(=O)Nc1ccc(Cl)c(Cl)c1 [Chloranocryl] (100 µM) | -22.2 ± 23
N=C(N)NN=C(/C=C/c1ccc([N+](=O)[O-])o1)/C=C/c1ccc([N+](=O)[O-])o1 [Nitrovin] (10 µM) | 88.4 ± 21
O=C(O)CCCCCCCCC(=O)O [Decanedioic acid] (200 µM) | -3.64 ± 3

Structure (SMILES) | CD86 surface expression induction
C/C=C/C=C/C=O [2,4-Hexadienal] (200 µM) | 4.48 ± 7.5
Cc1occc1S [2-Methyl-3-furanthiol] (200 µM) | 33 ± 9.3
CC[C@@]1(O)C(=O)OCc2c1cc1n(c2=O)Cc2c-1nc1ccccc1c2/C=N/OC(C)(C)C [Gimatecan] (10 µM) | 25.6 ± 10
Oc1ccc2cc(SSc3ccc4cc(O)ccc4c3)ccc2c1 [6-Hydroxy-2-naphthyl disulfide] (100 µM) | 67.2 ± 57
Clc1ccc(C(Cn2ccnc2)OCc2ccc(Sc3ccccc3)cc2)c(Cl)c1 (stereo not given) [Fenticonazole nitrate] (100 µM) | 102 ± 96
Cc1c2ccccc2c(C)c2c1ccc1ccccc12 [7,12-Dimethylbenzanthracene] (10 µM) | 47.5 ± 61
Nc1ccc(/N=N/c2ccccc2)c(N)n1 [Phenazopyridine hydrochloride] (100 µM) | -8.42 ± 5.7
CCOc1ccc2nc3cc(N)ccc3c(N)c2c1 [Ethacridine lactate monohydrate] (200 µM) | 42.2 ± 53
Nc1ccccc1N [1,2-Phenylenediamine*] (200 µM) | 88.8 ± 49
Cc1ccc(O)c(-n2nc3ccccc3n2)c1 [2-(2H-Benzotriazol-2-yl)-4-methylphenol] (100 µM) | -18.9 ± 28
CCN(CC)c1ccc(C(=O)c2ccccc2C(=O)O)c(O)c1 [2-[4-(Diethylamino)-2-hydroxybenzoyl]benzoic acid] (10 µM) | -12.1 ± 11
O=C(Oc1ccccc1)c1cccc(C(=O)Oc2ccccc2)c1 [Diphenyl isophthalate] (200 µM) | 1.84 ± 5.6
O=C(Oc1ccccc1)c1ccccc1O [Phenyl salicylate] (200 µM) | -3.35 ± 5.3
C=C1CC[C@H](O)C/C1=C/C=C1\CCC[C@]2(C)[C@@H]([C@H](C)/C=C/[C@H](C)C(C)C)CC[C@@H]12 [Ergocalciferol*] (100 µM) | 74 ± 130
C/C=C1\C(=O)C[C@H]2[C@@H]3CCC4=CC(=O)CC[C@]4(C)[C@H]3CC[C@]12C [Guggulsterone Z] (100 µM) | -9.87 ± 7.2
Clc1nc(C(Cl)(Cl)Cl)c(Cl)c(Cl)c1Cl [2,3,4,5-Tetrachloro-6-(trichloromethyl)pyridine] (10 µM) | -11.6 ± 6.2
O=C(NS(=O)(=O)/C=C/c1ccccc1)c1ccc(F)cc1Cl (200 µM) | -3.08 ± 4.4
C=CCOC(=O)/C=C\C(=O)OCC=C [Diprop-2-en-1-yl (2Z)-but-2-enedioate] (203 µM) | 29.9 ± 1.4
COc1cc(C(C)C)c2c(c1)S(=O)(=O)N(COc1cc(=O)n3cccc(OCCN4CCCCC4)c3n1)C2=O (100 µM) | 117 ± 98
CCCSS/C(CCO)=C(/C)N(C=O)Cc1cnc(C)nc1N [Prosultiamine] (10 µM) | -13 ± 4.4

Source: the supplement of paper PMC10933113
